Compounds with a hit are over-represented: about 2.6% of the library has one in this group of screens.
TWEAK Fn14 block – inhibitors of TWEAK-Fn14 signaling, primary screen, luciferase reporter cells, uHTS; TWEAK-stimulated Fn14 reporter cells, luciferase luminescence, 8 h; inhibition, % at 10 µM; actives 2% (n = 360,000); AID 1159606, 2016; in the data active = inhibition above about 50%
LGR2 inh – inhibitors of bursicon-induced LGR2 CRE-luciferase signal, primary screen, cell-based, HEK293, CRE-luciferase reporter, bursicon stimulation | Drosophila bursicon receptor LGR2 (rickets) | bursicon-stimulated, 4 h | inhibition, % at 9.99 µM | actives 0.35% (n = 380,000) | AID 720647, 2013;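 active = drop in luminescence signal, shown as inhibition above about 50% in the replicate tests, limit read from the data, passing the limit was not always enough; inconclusive = probably only some replicates passing the limit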;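 note: agonist challenge used bursicon conditioned medium at about half maximal strength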
TROY signal inh – inhibitors of TROY-driven NF-kB signaling, primary screen, Q293 LMP1-TROYcd cells, NF-kB luciferase, uHTS; actives 0.98% (n = 360,000); inhibition, % at 10 µM; Q293 LMP1-TROYcd NF-kB luciferase reporter, 4 h; AID 1347056, 2019;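 active = compounds whose plate-normalised and pattern-corrected inhibition of the luciferase reporter signal at the single screening dose is 50% or more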
EWS-Fli inh – EWS/Fli-driven NR0B1 reporter inhibitors, primary screen, A673 cells, NR0B1 luciferase, luminescence, MLPCN library | actives 0.67% (n = 350,000) | inhibition, % at 12.6 µM | AID 651661, 2012 | viability-normalised;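 active = mean inhibition of at least 50% after viability correction, with every replicate also passing that limit; inconclusive = mean reaches 50% but only one of two replicates passes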;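 note: firefly luciferase signal divided by Alamar Blue viability fluorescence both relative to DMSO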
EBV LMP1 NFkB – EBV LMP1-driven NF-kappaB luciferase reporter inhibitors, primary screen, cell-based, luminescence, single point. LMP1-induced NF-kappaB luciferase reporter cells. inhibition, % at 12.5 µM. actives 0.69% (n = 350,000); in the data active = inhibition above about 41%; inconclusive = no clear call, values can overlap the other calls
Numbers stand for hits; – = inactive; ? = inconclusive; · = no result shown.

SMILES	TWEAK Fn14 block	LGR2 inh	TROY signal inh	EWS-Fli inh	EBV LMP1 NFkB
COc1cccc(CC(=O)OCC(=O)NCCc2ccc(F)cc2)c1	54	–	–	–	–
COc1cccc2cc(-c3nc4ccccc4[nH]3)c(=O)oc12	–	–	–	–	–
COc1ccc(NC(=O)N(C)C[C@@H]2Oc3c(NC(=O)C4CC4)cccc3C(=O)N([C@H](C)CO)C[C@H]2C)cc1	·	–	·	–	·
Cc1ccccc1/C=N/NC(=O)CSc1nc2ccccc2o1	65	–	–	·	–
Cc1cc(C(=O)Nc2ccc3ccccc3c2)oc1C	–	–	–	–	–
COc1ccc(C(=O)N/N=C\c2coc3ccc(C)cc3c2=O)cc1	54	–	–	–	–
CCC(=O)N1C[C@H](C)[C@@H](OC)CN(C)C(=O)c2ccc(NC(=O)Nc3ccc(Cl)cc3)cc2OC[C@@H]1C	·	–	·	53.3	·
COc1ccc(S(=O)(=O)N(C)C[C@@H]2OCCCC[C@H](C)Oc3ccc(NC(=O)NC(C)C)cc3C(=O)N([C@H](C)CO)C[C@@H]2C)cc1	·	–	·	–	·
O=C(N1CCOCC1)N1CCN(S(=O)(=O)c2ccc(Cl)cc2)C1	–	–	–	–	44.1
O=C(Nc1ccc(N2CCN(Cc3ccccc3F)CC2)cc1)c1ccccc1[N+](=O)[O-]	–	–	–	–	–
C[C@@H]1CN([C@@H](C)CO)C(=O)c2cc(NS(=O)(=O)c3ccc(F)cc3)ccc2O[C@H]1CN(C)S(=O)(=O)c1cn(C)cn1	·	–	·	–	·
O=C(Cc1cccs1)N1CCN=C1SCc1cccc(F)c1	81	–	–	–	–
Cc1ccccc1C(=O)NNC(=O)c1cc(N)cc([N+](=O)[O-])c1	–	–	57.3	·	–
CN1C(=O)c2cc(NC(=O)C3CC3)ccc2OC[C@H]2O[C@@H](CC(=O)NCC3CCCCC3)CC[C@H]21	·	–	·	–	·
COc1ccccc1NC1=C(N2CCCCC2)C(=O)c2ccccc2C1=O	67	·	58	·	–
Cc1ccc(/C=C/C(=O)NC2=NCCS2)cc1	52	72	–	–	–
Cc1cccc(-n2ncc3c(N(CCO)CCO)ncnc32)c1	88	·	–	–	–
CC=Cc1ccc2n(c1=O)C[C@H]1[C@H](CO)[C@@H](C(=O)NCC3CC3)[C@@H]2N1CC1CCOCC1 (mixture of isomers)	·	–	·	–	·
c1ccc(-c2nc3ccccc3[nH]2)cc1	–	–	–	–	–
CC1=CN2C(=N)/C(=C/c3ccc(Sc4ccc(C)cc4)o3)C(=O)N=C2S1	–	·	–	–	–
CCC(C)(C)NC(=O)CN(C(=O)CCC(=O)Nc1nccs1)c1ccc2c(c1)OCCO2	64.1	–	52.4	–	–
Cc1oc2c(c(=O)c1C)C(=O)CC(c1ccccc1)C2 (stereo not drawn)	–	·	–	·	–
O=C(CSc1ccccn1)Nc1ccc(NC(=O)CSc2ccccn2)cc1	–	–	–	–	–
CC(C)(C)c1ccc(/C=C/C(=O)Nc2cccnc2)cc1	–	–	–	–	–
CC(=O)c1cccc(-c2ccnc3c2CC(C(=O)NCC2CCOCC2)O3)c1 (stereo not drawn)	–	–	–	66	·
SMILES	TWEAK Fn14 block	LGR2 inh	TROY signal inh	EWS-Fli inh	EBV LMP1 NFkB
COc1ccc(NC(=O)Nc2cccc(OC)c2)cc1	–	·	–	·	–
CCC(=O)N1[C@@H](CO)[C@@H]2c3ccccc3N(S(=O)(=O)c3ccc(F)cc3)C[C@@H]21	·	–	·	–	·
CCOC(=O)N1CCC2(CC1)CC(=O)c1cc(O)ccc1O2	64	·	–	·	–
Cc1cc(C)c(S(=O)(=O)/N=C2/C=C(Sc3ncn[nH]3)C(=O)c3ccccc32)cc1C	94	–	59	·	–
N/C(=N\OC(=O)c1ccc(Cl)cc1)c1ccc(Cl)cc1	–	·	–	·	–
Cc1ccc(-c2ccc3c(c2)O[C@@H](CN(C)C(=O)CC2CC2)[C@H](C)CN([C@H](C)CO)S3(=O)=O)cc1	·	–	·	–	·

Assay outcomes deposited in PubChem by several laboratories.
